PubChem BioAssay
Records with an inconclusive call do not appear. The source made the active and inactive calls. Unless noted, cut-off not given; nearly all actives show AC50 up to about 30 µM.

Tests used:
[1] = growth inhibition of DIPG glioma cells, dose response, cell-based, SU-DIPG-XIII, MIPE4.0, CellTiter-Glo, qHTS (AID 1347061; cut-off not given, nearly all actives have AC50 up to about 37 µM;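 further: cells exposed to compound for 48 hours before readout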); conditions: SU-DIPG-XIII viability, CellTiter-Glo ATP luminescence
[2] = growth inhibition of DIPG glioma cells, dose response, cell-based, JHH-DIPG-1, MIPE4.0, CellTiter-Glo, qHTS (AID 1347062; cut-off not given, nearly all actives have AC50 up to about 27 µM;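 on AC50: cells exposed to compound for two days before readout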); conditions: JHH-DIPG-1 viability, CellTiter-Glo ATP luminescence
[3] = growth inhibition of DIPG glioma cells, dose response, cell-based, SU-DIPG-IV, MIPE4.0, CellTiter-Glo, qHTS (AID 1347063); conditions: SU-DIPG-IV viability, CellTiter-Glo ATP luminescence;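 further: compound exposure lasted 48 hours before the viability readout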
[4] = sensitizers of A549 cells to miR-34 induction, primary screen, imaging, A549 dox-inducible miR-34, nuclei and caspase counts (AID 1347080;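 active means compounds whose cell count with miR-34 switched on is under 0.7 times the count with it off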); conditions: A549 miR-34 inducible, Hoechst nuclei count, 48 h
[5] = SU-DIPG-XXV glioma cell viability, MIPE5.0 library, qHTS (AID 1347068; cut-off not given, nearly all actives have IC50 up to about 30 µM)
[6] = SU-DIPG-VI glioma cell viability, MIPE4.0 library, CellTiter-Glo luminescence, qHTS (AID 1347066); conditions: CellTiter-Glo ATP luminescence;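 further: cells exposed to compound for 48 hours before readout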
[7] = survival rescue of mitochondrial mutant cells in low glucose, primary screen, MELAS cybrids, Rieske KO mouse fibroblasts, CellTiter-Glo (AID 1508586;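 active means mean z-score across replicates of 1.96 or higher in either the MELAS or the Rieske mutant cell line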;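 further: z relative to plate mean and SD of compound and empty wells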)
[8] = JHH-DIPG-1 glioma cell viability, MIPE5.0 library, CellTiter-Glo luminescence, qHTS (AID 1347067; cut-off not given, nearly all actives have AC50 up to about 26 µM;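 further: cells exposed to compound for 48 hours before readout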); conditions: JHH-DIPG-1 glioma viability, CellTiter-Glo ATP luminescence
[9] = LFS_MB_P medulloblastoma growth inhibition, cell-based, chromothripsis tumors, cisplatin or BGB combos (AID 1671449; in the data active means inhibition above about 80%;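 further: cells exposed for 96 hours; 0% = vehicle DMSO and 100% = killing by high DMSO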); conditions: LFS_MB_P medulloblastoma cells
[10] = HDN33 neuroblastoma growth inhibition, cell-based, chromothripsis tumors, cisplatin or BGB combos (AID 1671450; in the data active means inhibition above about 80%;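 further: cells exposed to compound for four days; 0% = vehicle DMSO and 100% = cell killing by high DMSO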); conditions: HDN33 neuroblastoma cells, stronger effect = higher value
[11] = ICB984 medulloblastoma cell growth inhibition, synergistic combos for chromothripsis tumors, cisplatin or BGB combos (AID 1671451; call rule not given here;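 further: cells exposed for 96 hours before readout; 0% = vehicle DMSO and 100% = killing by high DMSO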); conditions: ICB984 medulloblastoma cells, drug combinations, stronger effect = higher value
[12] = HTB85 osteosarcoma cell growth inhibition, synergistic combos for chromothripsis tumors, BGB or cisplatin IC20 combos (AID 1671453; in the data active means inhibition above about 80%;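 further: cells exposed for 96 hours before readout; 0% = vehicle DMSO and 100% = high DMSO killing control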); conditions: HTB85 osteosarcoma cells, drug combinations, stronger effect = higher value
[13] = MDA-MB-436 breast carcinoma cell growth inhibition, synergistic combos for chromothripsis tumors, BGB or cisplatin combos (AID 1671458; call rule not given here;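 further: cells exposed for 96 hours; 0% = vehicle DMSO and 100% = killing by high DMSO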); conditions: MDA-MB-436 breast carcinoma growth inhibition, drug combinations, stronger effect = higher value
[14] = growth inhibition of BT084 medulloblastoma cells, cell-based, ICGC_MB145, cisplatin and BGB IC40 combos (AID 1671461; in the data active means inhibition above about 80%;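 further: cells exposed to drugs for 96 hours; 0% = vehicle DMSO and 100% = high DMSO full killing control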); conditions: drug combinations, stronger effect = higher value
[15] = growth inhibition of RCMB18 medulloblastoma cells, cell-based, cisplatin and BGB IC40 combos (AID 1671462; in the data active means inhibition above about 80%;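 further: cells exposed to compound for four days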); conditions: stronger effect = higher value
[16] = growth inhibition of CRL1545 osteosarcoma cells, cell-based, cisplatin and BGB IC20 combos (AID 1671464; in the data active means inhibition above about 80%;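 further: cells exposed to compound for 96 hours before readout; 0% = vehicle DMSO and 100% = high DMSO killing control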); conditions: stronger effect = higher value
[17] = stronger effect = lower value, cell number ratio, induced over uninduced
[18] = measured here: relative caspase fold change +Dox/-Dox
[19] = measured here: total cells with miR-34 induction, stronger effect = lower value
[20] = measured here: total cells without miR-34 induction
[21] = MELAS cybrid survival, CellTiter-Glo 48 h, stronger effect = higher value
[22] = Rieske KO mouse fibroblast survival, CellTiter-Glo 72 h
[23] = measured here: with BGB IC20 combination, at 0.5 µM
[24] = measured here: with cisplatin IC20 combination, at 0.5 µM

CC1(C)C(=O)N(CCN2CCC(C(=O)c3ccc(F)cc3)CC2)c2ccccc21
outcome [1]: inactive | outcome [2]: inactive | outcome [3]: inactive | fold change [4, 17]: 0.986 (inactive) | fold change [4, 18]: 1.27 | cell count [4, 19]: 7420 | cell count [4, 20]: 7530

C=C1/C(=C/C=C2\CCCC3(C)[C@@H]([C@H](C)/C=C/C=C/C(O)(CC)CC)CC[C@@H]23)C[C@@H](O)C[C@@H]1O (stereo not given in full)
AC50 [1]: 18.7 µM (active) | AC50 [2]: 20.9 µM (active) | AC50 [3]: 16.6 µM (active) | outcome [5]: inactive

Cc1cc(-c2nnc3n2CCCCC3)c(C)n1-c1ccccc1
outcome [1]: inactive | outcome [2]: inactive | outcome [3]: inactive | outcome [6]: inactive

O=C(O)C(O)Cc1ccc(O)c(O)c1 (stereo not given)
outcome [1]: inactive | outcome [2]: inactive | outcome [3]: inactive | outcome [6]: inactive | outcome [5]: inactive | fold change [4, 17]: 0.928 (inactive) | fold change [4, 18]: 0.6 | cell count [4, 19]: 9530 | cell count [4, 20]: 10300 | z-score [7, 21]: -0.385 (inactive) | z-score [7, 22]: 0.0393

CC(C)OC(=O)[C@H](C)N[P@](=O)(OC[C@H]1O[C@@H](n2ccc(=O)[nH]c2=O)[C@](C)(F)[C@@H]1O)Oc1ccccc1
outcome [1]: inactive | outcome [2]: inactive | outcome [3]: inactive | outcome [6]: inactive | AC50 [8]: 2.63 µM (active) | outcome [5]: inactive | inhibition ([9]; at 0.5 µM, stronger effect = higher value): -27.6% (inactive) | inhibition ([9]; measured here: combination with BGB IC20, at 0.005 µM): -8.86% | inhibition ([9]; measured here: combination with BGB IC40, at 0.005 µM): -29.9% | inhibition ([9]; measured here: combination with BGB IC40, at 0.05 µM): -32.6% | inhibition ([9]; measured here: combination with cisplatin, at 0.5 µM, stronger effect = higher value): -25.8% | inhibition ([9]; measured here: combination with cisplatin, at 5 µM, stronger effect = higher value): -29.3% | inhibition ([10]; BGB combo, at 5 µM): -36.1% | inhibition ([10]; at 0.5 µM): -7.68% (inactive) | inhibition ([10]; cisplatin combo, at 5 µM): -4.94% | inhibition [10, 23]: -9.88% | inhibition [10, 24]: 5.66% | inhibition ([10]; single agent, at 5 µM): -12.1% | inhibition ([11]; BGB IC20 combo, at 0.005 µM): -18% | inhibition ([11]; BGB IC40 combo, at 0.005 µM): -9.03% | inhibition ([11]; BGB IC40 combo, at 0.05 µM): -19.6% | inhibition ([11]; at 0.5 µM): -6.96% (inactive) | inhibition ([11]; cisplatin combo, at 0.05 µM): -25.8% | inhibition ([11]; cisplatin combo, at 0.5 µM): -2.19% | inhibition ([11]; cisplatin combo, at 5 µM): -12.1% | inhibition ([11]; measured here: 5 uM single agent, at 5 µM): -20.9% | inhibition ([12]; at 0.5 µM): 14.1% (inactive) | inhibition ([12]; measured here: with BGB IC20, at 0.5 µM): 45.6% | inhibition ([12]; measured here: with BGB IC20, at 5 µM): 9.23% | inhibition ([12]; measured here: with cisplatin IC20, at 0.5 µM): -3.56% | inhibition ([12]; measured here: with cisplatin IC20, at 5 µM): 2.16% | inhibition ([12]; single agent, at 5 µM): 7.57% | inhibition ([13]; at 0.5 µM): -14.4% (inactive) | inhibition ([13]; measured here: BGB combination, at 0.5 µM): -6.51% | inhibition ([13]; measured here: BGB combination, at 5 µM): -8.4% | inhibition ([13]; measured here: cisplatin combination, at 0.5 µM): -26.3% | inhibition ([13]; measured here: cisplatin combination, at 5 µM): -27.6% | inhibition ([14]; at 0.5 µM): -5.65% (inactive) | inhibition ([14]; cisplatin combination, at 0.5 µM): -1.58% | inhibition ([14]; cisplatin combination, at 5 µM): -68.9% | inhibition ([14]; measured here: BGB IC40 combination 0.05 uM, at 0.05 µM): -37.9% | inhibition ([14]; single agent, at 5 µM): 12.2% | inhibition ([15]; at 0.5 µM): -12.6% (inactive) | inhibition ([15]; cisplatin combo, at 5 µM): -10.4% | inhibition ([15]; measured here: BGB IC40 combination, at 0.05 µM): -14.6% | inhibition ([15]; measured here: combination with cisplatin, at 0.5 µM): 5.31% | inhibition ([15]; single agent, at 5 µM): -3.36% | inhibition ([16]; at 0.5 µM): 22.4% (inactive) | inhibition [16, 23]: 2.82% | inhibition [16, 24]: 31.1% | inhibition ([16]; single agent, at 0.05 µM): -4.05% | inhibition ([16]; single agent, at 5 µM): -21.1%

C[N+]1(C)[C@@H]2CC(OC(=O)C(O)(c3cccs3)c3cccs3)C[C@H]1[C@@H]1O[C@@H]12 (stereo not given in full)
outcome [1]: inactive | outcome [2]: inactive | outcome [3]: inactive | outcome [6]: inactive | fold change [4, 17]: 0.899 (inactive) | fold change [4, 18]: 1.32 | cell count [4, 19]: 10300 | cell count [4, 20]: 11500 | z-score [7, 21]: -0.0486 (inactive) | z-score [7, 22]: -0.119

C/C=C1\C2C=C(C)CC1(N)c1ccc(=O)[nH]c1C2 (stereo not given)
outcome [1]: inactive | outcome [2]: inactive | outcome [3]: inactive | outcome [6]: inactive | fold change [4, 17]: 1.01 (inactive) | fold change [4, 18]: 0.681 | cell count [4, 19]: 4140 | cell count [4, 20]: 4110

CCN1C[C@H](C)n2c(c(O)c3c(=O)n(Cc4ccc(F)c(Cl)c4)nc(C(=O)NC)c32)C1=O
outcome [1]: inactive | outcome [2]: inactive | outcome [3]: inactive | outcome [6]: inactive
